# Screening data from PubChem BioAssay.
# TbPYK inhibitor = T. brucei pyruvate kinase inhibition; Q57TT1; AID 624173; TbPYK enzyme, Kinase-Glo Plus ATP luminescence, 45 min; Potency, µM (titrated, usually from 76.8 µM), inactives show at the top dose activity, negative = inhibition, hits mostly inhibitors; 410,000 compounds, 0.12% hits; note: nearly all actives have a fitted effect of over 50% in size
#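 T. brucei PYK with substrate was exposed to pin-transferred compounds across a concentration series, then started with 130 uM ADP (final). After 45 min at room temperature, Kinase-Glo Plus luminescence was read, normalized and curve-fitted.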
# RE007 growth inh = less growth of the S. pombe RE007 Vpr strain. AID 651644. 360,000 compounds, 0.21% hits. Potency, µM (doses to about 92.2 µM), without a hit: top-dose activity change, negative = less growth, hits mostly inhibitors. S. pombe RE007 Vpr strain, BacTiter-Glo ATP luminescence, 24 h; active = well fitted falling curve with a large enough effect; inconclusive = small, poorly fitted or top-dose-only effect; inactive = no such curve, though single readings can be large or run the other way; note: nearly all actives have a fitted effect of over 50% in size
#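 Fission yeast RE007 carrying one integrated HIV-1 vpr copy, seeded at OD 0.01 in PMG+AL medium with 23 nL pinned compound. Grown 24 h at 30 degrees; viability read by BacTiter-Glo luminescence after 5 min.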
# LmPK inhibitor = LmPK (Leishmania mexicana) enzyme inhibition. Q27686. purified LmPK, Kinase-Glo ATP luminescence, 1 h. Potency, µM (doses to about 57.5 µM), inactives show top-dose activity change, negative = inhibition, actives largely listed as inhibitors. 290,000 compounds, 0.37% hits
# Target sequence (Q27686 whole entry, looked up): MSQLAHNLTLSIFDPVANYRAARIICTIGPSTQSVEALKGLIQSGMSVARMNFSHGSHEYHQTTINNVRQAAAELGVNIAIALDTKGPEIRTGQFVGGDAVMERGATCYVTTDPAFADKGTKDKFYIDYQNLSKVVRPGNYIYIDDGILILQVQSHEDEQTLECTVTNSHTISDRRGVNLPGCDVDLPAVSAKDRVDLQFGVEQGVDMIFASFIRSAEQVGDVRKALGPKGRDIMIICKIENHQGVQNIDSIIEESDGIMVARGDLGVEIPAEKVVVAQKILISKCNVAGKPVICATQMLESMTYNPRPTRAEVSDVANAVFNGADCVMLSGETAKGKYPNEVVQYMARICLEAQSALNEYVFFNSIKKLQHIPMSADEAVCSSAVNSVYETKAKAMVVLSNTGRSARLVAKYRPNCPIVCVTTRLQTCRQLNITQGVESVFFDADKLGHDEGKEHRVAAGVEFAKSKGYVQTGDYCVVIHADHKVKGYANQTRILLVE
#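 0.1 nM LmPK, 0.5 mM PEP, 0.1 mM ADP; 50 mM imidazole pH 7.2, 7 mM MgCl2, 50 mM KCl; 1 h RT. Kinase-Glo luminescence readout, normalized to no-enzyme (full inhibition) and uninhibited wells.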
# Giardia FBPA inh = Giardia lamblia aldolase inhibition; purified Giardia FBPA; Potency, µM (doses to about 59.6 µM), inactives show top-dose activity, negative = inhibition, usual class: inhibitors; 290,000 compounds, 0.71% hits; AID 2451; note: nearly all actives have a fitted effect of over 55% in size
#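 Giardia FBPA (40 nM reagent) was preincubated 10 min at RT with compound (up to 57.5 uM final), then substrate plus GAPDH/TPI/NAD/arsenate coupling system with diaphorase/resazurin was added; resorufin fluorescence (525/598 nm) was read after 20 min.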
# Sm TGR inh = inhibitors of Schistosoma mansoni thioredoxin glutathione reductase | Q962Y6 | purified TGR, DTNB reduction, TNB absorbance 405 nm | 360,000 compounds, 3% hits | AID 485364 | Potency, µM (doses to about 114 µM), inactives show top-dose activity change, negative = inhibition, hits mostly inhibitors; note: nearly all actives have a fitted effect of over 60% in size
#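 First, TGR (20 nM dispensed) and NADPH were mixed with compound. Second, a 15 min room-temperature incubation followed. Third, further NADPH and then DTNB were added to start the reaction. Finally, TNB absorbance was monitored kinetically.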
# Numbers without * were called inactive; ? = inconclusive; nt = no result given. Only some compounds are listed: those with a hit (about 3.3% of all), similar ones and a draw of the others. Unless noted, calls come from the whole dose curve; as a rule, active = well fitted curve in the direction sought with a large enough effect; inconclusive = small, poorly fitted or top-dose-only effect, or another doubt; inactive = no such curve, though single readings can be large; an effect the other way counts as inactive or inconclusive. % is set by controls: 0 for no effect and ±100 for the full control effect; potency is the fitted concentration of half-maximal effect.
SMILES,TbPYK inhibitor,RE007 growth inh,LmPK inhibitor,Giardia FBPA inh,Sm TGR inh
Cc1cc(C)cc(N(C(=O)CNC(=O)c2ccco2)C(C(=O)NC2CCCCC2)c2ccncc2)c1 (configuration not stated),-3.6%,-6.1%,-2.4%,nt,7.2%
Nc1cccc([N+](=O)[O-])c1,2.7%,5.6%,0.1%,1.0%,-2.0%
CC(C)c1onc(C(=O)Nc2cccc(O)c2)c1[N+](=O)[O-],4.4%,0.3%,9.6%,1.7%,?
S=C(Nc1ccc(N2CCOCC2)cc1)Nc1ccc2snnc2c1,-1.3%,-0.6%,5.8%,?,35.5µM*
Cc1cc(/C=N/NC(=O)C(O)(c2ccccc2)c2ccccc2)c(C)n1-c1cccc(C(=O)O)c1,-15.8%,-1.6%,4.3%,?,31.6µM*
CN(C)C(CNC(=O)c1cccc(S(=O)(=O)N2CC3(C)CC2CC(C)(C)C3)c1)c1ccco1 (configuration not stated),1.0%,8.1%,-4.4%,2.9%,25.1µM*
C[C@H](CO)N1C[C@H](C)[C@H](CN(C)C(=O)Nc2ccc(N3CCN(C)CC3)cc2)OCc2cnnn2CCCC1=O,7.1%,-5.3%,nt,nt,nt
CCOC(=O)C(=O)C1=C(N2CCOCC2)/C(=C\c2cccc([N+](=O)[O-])c2)CC1,1.7%,-12.9%,2.3%,-9.5%,39.8µM*
Cc1ccc(/C=c2\sc3nc(-c4ccccc4Br)nn3c2=O)o1,-0.1%,7.4%,13.4%,-6.6%,44.7µM*
CC(NC(=O)c1ccccc1Cl)C(=O)N1CCN(Cc2ccc3c(c2)OCO3)CC1 (configuration not stated),1.7%,26.2%,nt,nt,14.1µM*
O=C1C2C3C=CC(C3=C(c3ccccc3)c3ccccc3)C2C(=O)N1Cc1ccccc1 (configuration not stated),-9.8%,?,9.6%,-2.2%,7.94µM*
Cc1cccc(NC(=S)N/C(=N/S(=O)(=O)c2ccccc2)c2ccccc2)c1,6.3%,-20.8%,3.2%,-17.9%,?
COc1ccc(CN(C)Cc2c(O)ccc3cc(Br)ccc23)cc1OC,-1.6%,-15.9%,3.8%,-10.5%,8.91µM*
Cc1cccc2sc(N(Cc3cccnc3)C(=O)CCOc3ccccc3)nc12,0.0%,nt,nt,nt,3.55µM*
CC(C)N1C(=O)CC(Nc2ccc(N3CCOCC3)cc2)C1=O (configuration not stated),-3.9%,-7.2%,-10.5%,-2.3%,35.5µM*
CC1CCN(S(=O)(=O)c2ccc(NC(=O)Cc3ccc(S(=O)(=O)N4CCOCC4)s3)cc2)CC1,-1.1%,-6.9%,nt,nt,79.4µM*
O=C(O)CCNc1cc(N2CCN(C(=O)c3ccco3)CC2)c2noc3c2c1C(=O)c1ccccc1-3,?,-15.8%,-3.8%,?,15.8µM*
Cc1oc(-c2ccccc2Cl)nc1CS(=O)(=O)CC(=O)NCc1ccc(F)cc1,-2.1%,nt,nt,nt,44.7µM*
COC(=O)CSc1nc2cc(OC)ccc2n1C,-1.1%,-0.4%,-4.5%,-12.2%,25.4%
COc1cc(C(=O)NCc2ccc3[nH]c(C)cc3c2)cc(OC)c1OC,-1.5%,-4.6%,4.5%,-13.7%,?
Cc1ccc(C)n1NC(=O)c1ccccc1Cl,-0.1%,-18.1%,-3.7%,-2.6%,?
CCCN1C/C(=C/c2cccc([N+](=O)[O-])c2)C(=O)/C(=C/c2cccc([N+](=O)[O-])c2)C1,-0.1%,-8.5%,1.1%,1.8%,-19.6%
Cn1c(OCc2ccco2)nc2c1c(=O)n(Cc1ccc(Cl)c(Cl)c1)c(=O)n2C,-7.2%,-8.2%,5.6%,7.7%,22.4µM*
O=C1CC(N2CCN(c3ccc(F)cc3)CC2)C(=O)N1Cc1ccc(N2CCCC2=O)cc1 (configuration not stated),4.0%,2.1%,2.5%,3.4%,44.7µM*
O=[N+]([O-])c1cccc(/C=C2\CCC(/C=N/Nc3ccc4ccccc4n3)=C2N2CCOCC2)c1,6.8%,-14.3%,1.0%,6.6%,-6.9%
SMILES,TbPYK inhibitor,RE007 growth inh,LmPK inhibitor,Giardia FBPA inh,Sm TGR inh
OCCOCCn1c(C(CO)Nc2nc(-c3ccc(Cl)cc3)cs2)nc2ccccc21 (configuration not stated),0.2%,?,nt,nt,nt
O=C(NC(=S)Nc1ccccc1)c1csnn1,-2.6%,-4.3%,-4.1%,-22.2%,14.1µM*
CCOc1ccc(CC(=O)NNC(=O)/C=C/C(=O)O)cc1,3.3%,0.7%,1.0%,-0.3%,17.8µM*
Cn1cccc1/C=N/n1c(-c2ccc(C(C)(C)C)cc2)n[nH]c1=S,?,12.5%,20µM*,nt,5.6%
CCCC(=O)c1cc(CP(=O)(OCC)OCC)oc1C,?,8.3%,-3.1%,-4.6%,28.2µM*
Cc1sc2nc3c4ccccc4c(NCc4ccco4)nn3c(=O)c2c1C,-8.6%,-0.1%,-8.6%,-10.6%,50.1µM*
CC(=O)Nc1cccc(N2C(=O)CC(N3CCC(C(=O)N4CCCCC4)CC3)C2=O)c1 (configuration not stated),-8.6%,12.3%,-6.2%,1.8%,20µM*
COc1ccccc1S(=O)Cc1ccc(C(=O)NC2CCCC2)o1 (configuration not stated),-24.6%,3.2%,8.1%,-1.2%,-7.1%
CCc1c(C)nc2ccc(Br)cc2c1Cl,-1.1%,-10.4%,-10.3%,3.6%,12.3%
COc1ccc(N2C(=O)CC(Sc3nc(C)cc(C)c3C#N)C2=O)cc1 (configuration not stated),-4.0%,-11.6%,4.0%,-1.1%,?
C#CCCc1ccccc1/C=[N+](/C)[O-],0.7%,-14.4%,nt,nt,11.2µM*
COc1cccc(N2CC(NC(=O)Cc3cccs3)CC2=O)c1 (configuration not stated),2.4%,nt,nt,nt,-0.2%
Fc1ccc(C(c2nnnn2C2CCCC2)N(Cc2ccco2)CC2CCCO2)cc1 (configuration not stated),-4.9%,-18.7%,3.1%,-2.0%,-10.5%
COc1ccccc1S(=O)Cc1ccc(C(=O)NCCc2ccc(Cl)cc2)o1 (configuration not stated),-15.4%,-6.1%,8.1%,1.2%,39.8µM*
Cc1ccccc1OCCNC(=S)Nc1ccccc1,-0.5%,-16.9%,-0.9%,nt,-13.9%
Cc1cc(C(=O)CCl)c(C)n1-c1ccon1,-21.8%,-4.1%,-7.9%,-1.6%,11.2µM*
COCCCN(C(=O)c1cc(Cl)nc2ccccc12)c1c(N)n(Cc2ccccc2)c(=O)[nH]c1=O,-0.4%,-21.7%,nt,nt,-0.2%
Cc1cc2oc(=O)cc(C)c2cc1NC(=O)CCl,-13.5%,33.2%,-0.8%,2.8%,12.6µM*
C=C/C(C)=C/CC1C(=C)CCC2C(C)(C(=O)O)CCCC12C (configuration not stated),-4.1%,-5.7%,1.4%,10.7%,31.6µM*
Cc1cc(NC(=O)c2cc(C)on2)no1,-2.0%,-6.6%,1.4%,3.9%,1.7%
